Measured values: PubChem BioAssay AID1159580 (chemical genetic matrix, 2015)
Screen size: about 5,500 compounds; about 2,000 (36%) were called active. Inconclusive results (about 18%) are left out. Rule as the data show it: active = normalized growth mostly below about 0.91 (no sharp cut-off); inconclusive = no clear call, values can overlap the other calls; inactive = mostly above about 0.92. Some of the results follow.

Test: chemical genetic growth profiling, strain panel (AID 1159580);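 also: tested at 20 µM; growth read once vehicle control cultures reached saturation at 30 °C; 1 = growth at the plate median or of vehicle wells; lower values mean less growth of the strain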
Conditions: growth OD

Measured: normalized growth

C[C@@H]([C@H](O)c1ccccc1)N(C)C
inactive: S. cerevisiae deletion strains, locus YAL013W, strain DEP1, stronger effect = lower value 1.01 | S. cerevisiae deletion strains, locus YAL021C, strain ccr4, stronger effect = lower value 1.01 | S. cerevisiae deletion strains, locus YAL026C, strain drs2, stronger effect = lower value 1.01 | S. cerevisiae deletion strains, locus YAL030W, strain snc1, stronger effect = lower value 1.02 | S. cerevisiae deletion strains, locus YBL061C, strain skt5, stronger effect = lower value 1.01 | S. cerevisiae deletion strains, locus YBR009C, strain hhf1, stronger effect = lower value 1.01 | S. cerevisiae deletion strains, locus YBR021W, strain FUR4, stronger effect = lower value 0.983 | S. cerevisiae deletion strains, locus YBR023C, strain chs3, stronger effect = lower value 1.01 | S. cerevisiae deletion strains, locus YBR171W, strain sec66, stronger effect = lower value 1.03 | S. cerevisiae deletion strains, locus YBR229C, strain ROT2, stronger effect = lower value 1 | S. cerevisiae deletion strains, locus YBR231C, strain swc5, stronger effect = lower value 1.01 | S. cerevisiae deletion strains, locus YBR279W, strain paf1, stronger effect = lower value 1.02 | S. cerevisiae deletion strains, locus YCL011C, strain gbp2, stronger effect = lower value 1.01 | S. cerevisiae deletion strains, locus YCL016C, strain dcc1, stronger effect = lower value 1.01 | S. cerevisiae deletion strains, locus YCL029C, strain bik1, stronger effect = lower value 1 | S. cerevisiae deletion strains, locus YCL061C, strain MRC1, stronger effect = lower value 1.01 | S. cerevisiae deletion strains, locus YCL069W, strain vba3, stronger effect = lower value 1.01 | S. cerevisiae deletion strains, locus YCR088W, strain abp1, stronger effect = lower value 1.01 | S. cerevisiae deletion strains, locus YDL005C, strain med2, stronger effect = lower value 1.02 | S. cerevisiae deletion strains, locus YDL035C, strain GPR1, stronger effect = lower value 1.02 | S. cerevisiae deletion strains, locus YDL040C, strain nat1, stronger effect = lower value 1.02 | S. cerevisiae deletion strains, locus YDL074C, strain BRE1, stronger effect = lower value 0.999 | S. cerevisiae deletion strains, locus YDL101C, strain DUN1, stronger effect = lower value 1 | S. cerevisiae deletion strains, locus YDL134C, strain PPH21, stronger effect = lower value 1 | S. cerevisiae deletion strains, locus YDL185W, strain tfp1, stronger effect = lower value 1.01 | S. cerevisiae deletion strains, locus YDL192W, strain arf1, stronger effect = lower value 1.02 | S. cerevisiae deletion strains, locus YDR001C, strain nth1, stronger effect = lower value 1.01 | S. cerevisiae deletion strains, locus YDR069C, strain doa4, stronger effect = lower value 1.03 | S. cerevisiae deletion strains, locus YDR101C, strain arx1, stronger effect = lower value 0.981 | S. cerevisiae deletion strains, locus YDR137W, strain rgp1, stronger effect = lower value 0.984 | S. cerevisiae deletion strains, locus YDR150W, strain NUM1, stronger effect = lower value 1.01 | S. cerevisiae deletion strains, locus YDR159W, strain sac3, stronger effect = lower value 1.03 | S. cerevisiae deletion strains, locus YDR162C, strain NBP2, stronger effect = lower value 1.02 | S. cerevisiae deletion strains, locus YDR195W, strain ref2 1.01 | S. cerevisiae deletion strains, locus YDR297W, strain sur2, stronger effect = lower value 1.01 | S. cerevisiae deletion strains, locus YDR318W, strain mcm21, stronger effect = lower value 1.01 | S. cerevisiae deletion strains, locus YDR334W, strain swr1, stronger effect = lower value 1.02 | S. cerevisiae deletion strains, locus YDR335W, strain msn5, stronger effect = lower value 1.03 | S. cerevisiae deletion strains, locus YDR388W, stronger effect = lower value 1.01 | S. cerevisiae deletion strains, locus YDR392W, strain spt3, stronger effect = lower value 1.03 | S. cerevisiae deletion strains, locus YDR502C, strain sam2, stronger effect = lower value 1.01 | S. cerevisiae deletion strains, locus YEL003W, strain gim4, stronger effect = lower value 1.02 | S. cerevisiae deletion strains, locus YEL037C, strain rad23, stronger effect = lower value 1.01 | S. cerevisiae deletion strains, locus YEL061C, strain CIN8 (second series), stronger effect = lower value 1.01 | S. cerevisiae deletion strains, locus YEL061C, strain CIN8, stronger effect = lower value 1.01 | S. cerevisiae deletion strains, locus YER015W, strain faa2, stronger effect = lower value 1.01 | S. cerevisiae deletion strains, locus YER016W, strain bim1, stronger effect = lower value 1.02 | S. cerevisiae deletion strains, locus YER110C, stronger effect = lower value 1.01 | S. cerevisiae deletion strains, locus YER111C, strain swi4, stronger effect = lower value 1.01 | S. cerevisiae deletion strains, locus YER155C, strain BEM2 (second series), stronger effect = lower value 1.03 | S. cerevisiae deletion strains, locus YER155C, strain BEM2, stronger effect = lower value 1 | S. cerevisiae deletion strains, locus YER167W, strain BCK2, stronger effect = lower value 1.01 | S. cerevisiae deletion strains, locus YFR010W, strain ubp6, stronger effect = lower value 1.02 | S. cerevisiae deletion strains, locus YGL078C, strain dbp3, stronger effect = lower value 1.01 | S. cerevisiae deletion strains, locus YGL086W, strain mad1, stronger effect = lower value 0.997 | S. cerevisiae deletion strains, locus YGL167C, strain pmr1, stronger effect = lower value 0.956 | S. cerevisiae deletion strains, locus YGL173C, strain kem1, stronger effect = lower value 1.01 | S. cerevisiae deletion strains, locus YGL227W, strain vid30, stronger effect = lower value 1.01 | S. cerevisiae deletion strains, locus YGL240W, strain doc1, stronger effect = lower value 1.01 | S. cerevisiae deletion strains, locus YGL248W, strain PDE1, stronger effect = lower value 1 | S. cerevisiae deletion strains, locus YGL253W, strain hxk2, stronger effect = lower value 1.02 | S. cerevisiae deletion strains, locus YGR078C, strain PAC10, stronger effect = lower value 1.02 | S. cerevisiae deletion strains, locus YGR135W, strain pre9, stronger effect = lower value 1.03 | S. cerevisiae deletion strains, locus YGR252W, strain gcn5, stronger effect = lower value 1.02 | S. cerevisiae deletion strains, locus YHR013C, strain ard1, stronger effect = lower value 1.05 | S. cerevisiae deletion strains, locus YHR027C, strain rpn1, stronger effect = lower value 1.01 | S. cerevisiae deletion strains, locus YHR030C, strain SLT2, stronger effect = lower value 1.02 | S. cerevisiae deletion strains, locus YHR079C, strain IRE1 (second series), stronger effect = lower value 1.01 | S. cerevisiae deletion strains, locus YHR094C, strain hxt1, stronger effect = lower value 1.01 | S. cerevisiae deletion strains, locus YHR129C, strain ARP1, stronger effect = lower value 1.01 | S. cerevisiae deletion strains, locus YHR142W, strain chs7, stronger effect = lower value 1.01 | S. cerevisiae deletion strains, locus YHR200W, strain rpn10, stronger effect = lower value 1 | S. cerevisiae deletion strains, locus YIL066C, strain RNR3, stronger effect = lower value 1 | S. cerevisiae deletion strains, locus YIL073C, strain SPO22, stronger effect = lower value 1.05 | S. cerevisiae deletion strains, locus YIL125W, strain kgd1, stronger effect = lower value 1 | S. cerevisiae deletion strains, locus YIR030C, strain dcg1, stronger effect = lower value 1.01 | S. cerevisiae deletion strains, locus YJL092W, strain hpr5, stronger effect = lower value 1.01 | S. cerevisiae deletion strains, locus YJL095W, strain BCK1 (second series), stronger effect = lower value 1.02 | S. cerevisiae deletion strains, locus YJL095W, strain BCK1, stronger effect = lower value 0.996 | S. cerevisiae deletion strains, locus YJL115W, strain asf1, stronger effect = lower value 1.02 | S. cerevisiae deletion strains, locus YJL129C, strain trk1, stronger effect = lower value 1.03 | S. cerevisiae deletion strains, locus YJL134W, strain LCB3, stronger effect = lower value 1.01 | S. cerevisiae deletion strains, locus YJL154C, strain vps35, stronger effect = lower value 1.02 | S. cerevisiae deletion strains, locus YJL164C, strain tpk1, stronger effect = lower value 1.02 | S. cerevisiae deletion strains, locus YJL166W, strain qcr8, stronger effect = lower value 1.02 | S. cerevisiae deletion strains, locus YJL168C, strain set2, stronger effect = lower value 1 | S. cerevisiae deletion strains, locus YJL187C, strain SWE1 (second series), stronger effect = lower value 0.993 | S. cerevisiae deletion strains, locus YJL187C, strain SWE1, stronger effect = lower value 1.02 | S. cerevisiae deletion strains, locus YJR043C, strain POL32, stronger effect = lower value 1.01 | S. cerevisiae deletion strains, locus YJR075W, strain HOC1, stronger effect = lower value 1 | S. cerevisiae deletion strains, locus YKL009W, strain mrt4, stronger effect = lower value 1.02 | S. cerevisiae deletion strains, locus YKL068W, stronger effect = lower value 1 | S. cerevisiae deletion strains, locus YKL085W, strain MDH1 (second series), stronger effect = lower value 1.02 | S. cerevisiae deletion strains, locus YKL085W, strain MDH1, stronger effect = lower value 1.02 | S. cerevisiae deletion strains, locus YKL160W, strain elf1, stronger effect = lower value 1.01 | S. cerevisiae deletion strains, locus YKL190W, strain CNB1, stronger effect = lower value 1.02 | S. cerevisiae deletion strains, locus YKR001C, strain vps1, stronger effect = lower value 1 | S. cerevisiae deletion strains, locus YKR026C, strain gcn3, stronger effect = lower value 1.01 | S. cerevisiae deletion strains, locus YKR091W, strain srl3, stronger effect = lower value 1.01 | S. cerevisiae deletion strains, locus YLL001W, strain dnm1, stronger effect = lower value 1.01 | S. cerevisiae deletion strains, locus YLL026W, stronger effect = lower value 1.01 | S. cerevisiae deletion strains, locus YLL041C, strain sdh2, stronger effect = lower value 1.02 | S. cerevisiae deletion strains, locus YLR027C, strain aat2, stronger effect = lower value 1.01 | S. cerevisiae deletion strains, locus YLR039C, strain RIC1, stronger effect = lower value 1.03 | S. cerevisiae deletion strains, locus YLR058C, strain SHM2, stronger effect = lower value 1.01 | S. cerevisiae deletion strains, locus YLR102C, strain apc9, stronger effect = lower value 1 | S. cerevisiae deletion strains, locus YLR221C, strain rsa3, stronger effect = lower value 1.01 | S. cerevisiae deletion strains, locus YLR258W, strain gsy2, stronger effect = lower value 1.01 | S. cerevisiae deletion strains, locus YLR262C, strain YPT6 (second series), stronger effect = lower value 1 | S. cerevisiae deletion strains, locus YLR262C, strain YPT6, stronger effect = lower value 1 | S. cerevisiae deletion strains, locus YLR268W, strain sec22, stronger effect = lower value 1.01 | S. cerevisiae deletion strains, locus YLR320W, strain mms22, stronger effect = lower value 1.02 | S. cerevisiae deletion strains, locus YLR330W, strain CHS5, stronger effect = lower value 1.01 | S. cerevisiae deletion strains, locus YLR342W, strain FKS1 (second series), stronger effect = lower value 1.03 | S. cerevisiae deletion strains, locus YLR342W, strain FKS1, stronger effect = lower value 1.02 | S. cerevisiae deletion strains, locus YLR357W, strain rsc2, stronger effect = lower value 1.04 | S. cerevisiae deletion strains, locus YLR370C, strain arc18, stronger effect = lower value 1.01 | S. cerevisiae deletion strains, locus YLR371W, strain rom2, stronger effect = lower value 1 | S. cerevisiae deletion strains, locus YLR384C, strain iki3, stronger effect = lower value 1.02 | S. cerevisiae deletion strains, locus YLR418C, strain cdc73, stronger effect = lower value 1.04 | S. cerevisiae deletion strains, locus YML016C, strain PPZ1, stronger effect = lower value 1.01 | S. cerevisiae deletion strains, locus YML032C, strain rad52, stronger effect = lower value 1 | S. cerevisiae deletion strains, locus YML120C, strain ndi1, stronger effect = lower value 1.02 | S. cerevisiae deletion strains, locus YML124C, strain tub3, stronger effect = lower value 1.01 | S. cerevisiae deletion strains, locus YMR058W, strain fet3, stronger effect = lower value 1.02 | S. cerevisiae deletion strains, locus YMR078C, strain ctf18, stronger effect = lower value 1.01 | S. cerevisiae deletion strains, locus YMR125W, strain sto1, stronger effect = lower value 1.02 | S. cerevisiae deletion strains, locus YMR129W, stronger effect = lower value 1.02 | S. cerevisiae deletion strains, locus YMR205C, strain PFK2, stronger effect = lower value 1.02 | S. cerevisiae deletion strains, locus YMR223W, strain ubp8, stronger effect = lower value 1.04 | S. cerevisiae deletion strains, locus YMR231W, strain pep5, stronger effect = lower value 1.01 | S. cerevisiae deletion strains, locus YMR307W, strain GAS1, stronger effect = lower value 1.02 | S. cerevisiae deletion strains, locus YNL067W, strain RPL9B, stronger effect = lower value 0.999 | S. cerevisiae deletion strains, locus YNL071W, strain lat1, stronger effect = lower value 1.01 | S. cerevisiae deletion strains, locus YNL153C, strain GIM3, stronger effect = lower value 0.985 | S. cerevisiae deletion strains, locus YNL209W, strain ssb2, stronger effect = lower value 1.02 | S. cerevisiae deletion strains, locus YNL233W, strain BNI4, stronger effect = lower value 0.982 | S. cerevisiae deletion strains, locus YNL248C, strain rpa49, stronger effect = lower value 1 | S. cerevisiae deletion strains, locus YNL250W, strain rad50, stronger effect = lower value 1.05 | S. cerevisiae deletion strains, locus YNL271C, strain bni1, stronger effect = lower value 1.01 | S. cerevisiae deletion strains, locus YNL298W, strain CLA4, stronger effect = lower value 1.02 | S. cerevisiae deletion strains, locus YNL307C, strain MCK1, stronger effect = lower value 1.01 | S. cerevisiae deletion strains, locus YNL322C, strain KRE1 (second series), stronger effect = lower value 1 | S. cerevisiae deletion strains, locus YNR049C, strain mso1, stronger effect = lower value 1.01 | S. cerevisiae deletion strains, locus YNR052C, strain pop2, stronger effect = lower value 1 | S. cerevisiae deletion strains, locus YOL006C, strain TOP1, stronger effect = lower value 1 | S. cerevisiae deletion strains, locus YOL012C, strain htz1 0.634 | S. cerevisiae deletion strains, locus YOL147C, strain pex11, stronger effect = lower value 1.01 | S. cerevisiae deletion strains, locus YOR001W, strain rrp6, stronger effect = lower value 1.01 | S. cerevisiae deletion strains, locus YOR061W, strain CKA2, stronger effect = lower value 1.01 | S. cerevisiae deletion strains, locus YOR069W, strain VPS5, stronger effect = lower value 1 | S. cerevisiae deletion strains, locus YOR070C, strain gyp1, stronger effect = lower value 1.02 | S. cerevisiae deletion strains, locus YOR080W, strain dia2, stronger effect = lower value 1.03 | S. cerevisiae deletion strains, locus YOR083W, strain WHI5, stronger effect = lower value 1.02 | S. cerevisiae deletion strains, locus YOR106W, strain vam3, stronger effect = lower value 1.01 | S. cerevisiae deletion strains, locus YOR136W, strain idh2, stronger effect = lower value 1 | S. cerevisiae deletion strains, locus YOR144C, strain elg1, stronger effect = lower value 1.01 | S. cerevisiae deletion strains, locus YOR184W, strain ser1, stronger effect = lower value 1.01 | S. cerevisiae deletion strains, locus YOR265W, strain rbl2, stronger effect = lower value 1.02 | S. cerevisiae deletion strains, locus YOR270C, strain vph1, stronger effect = lower value 1.03 | S. cerevisiae deletion strains, locus YOR290C, strain snf2, stronger effect = lower value 1.01 | S. cerevisiae deletion strains, locus YOR316C, strain cot1, stronger effect = lower value 1.01 | S. cerevisiae deletion strains, locus YPL051W, strain arl3, stronger effect = lower value 1.01 | S. cerevisiae deletion strains, locus YPL078C, strain atp4, stronger effect = lower value 1.02 | S. cerevisiae deletion strains, locus YPL106C, strain sse1, stronger effect = lower value 1.03 | S. cerevisiae deletion strains, locus YPL240C, strain hsp82, stronger effect = lower value 1.02 | S. cerevisiae deletion strains, locus YPR119W, strain clb2, stronger effect = lower value 1.01 | S. cerevisiae deletion strains, locus YPR141C, strain kar3, stronger effect = lower value 1 | S. cerevisiae deletion strains, locus YPR163C, strain tif3, stronger effect = lower value 1.01 | S. cerevisiae deletion strains, locus YPR167C, strain met16, stronger effect = lower value 1 | S. cerevisiae deletion strains, strain wtn01, stronger effect = lower value 1.01 | S. cerevisiae strains, strain wild type, stronger effect = lower value 1.01
